Inhibition data for 35 compounds are collected here from ChEMBL document CHEMBL3433997, “St. Jude Leishmania screening dataset” (2016).

Holding throughout (assay type): functional
Assay [1] addresses Solute carrier family 2, facilitated glucose transporter member 1 (Homo sapiens) (UniProt P11166). The assay is described as follows: ST_JUDE_LEISH: Cytotoxicity at 2uM final concentration against transgenic Leishmania Mexicana promastigotes LmGLUT1 that are glucose transport deficient and complemented with the human glucose transporter GLUT1. Activity is measured by DNA content using SYBR green in vitro.

The target in assay [2] is Hexose transporter 1 (Plasmodium falciparum) (UniProt O97467). As to the kind of experiment: ST_JUDE_LEISH: Cytotoxicity at 2uM final concentration against transgenic Leishmania Mexicana promastigotes LmPfHT that are glucose transport deficient and complemented with the Plasmodium falciparum hexose transporter. Activity is measured by DNA content using SYBR green in vitro.

The target of assay [3] is Glucose transporter (Leishmania mexicana) (UniProt O61059). As to the kind of experiment: ST_JUDE_LEISH: Cytotoxicity at 2uM final concentration against transgenic Leishmania Mexicana promastigotes LmGT2 that are glucose transport deficient and complemented with the L. Mexicana glucose transporter 2. Activity is measured by DNA content using SYBR green in vitro.

Solute carrier family 2, facilitated glucose transporter member 1 (Homo sapiens), sequence (P11166 whole entry): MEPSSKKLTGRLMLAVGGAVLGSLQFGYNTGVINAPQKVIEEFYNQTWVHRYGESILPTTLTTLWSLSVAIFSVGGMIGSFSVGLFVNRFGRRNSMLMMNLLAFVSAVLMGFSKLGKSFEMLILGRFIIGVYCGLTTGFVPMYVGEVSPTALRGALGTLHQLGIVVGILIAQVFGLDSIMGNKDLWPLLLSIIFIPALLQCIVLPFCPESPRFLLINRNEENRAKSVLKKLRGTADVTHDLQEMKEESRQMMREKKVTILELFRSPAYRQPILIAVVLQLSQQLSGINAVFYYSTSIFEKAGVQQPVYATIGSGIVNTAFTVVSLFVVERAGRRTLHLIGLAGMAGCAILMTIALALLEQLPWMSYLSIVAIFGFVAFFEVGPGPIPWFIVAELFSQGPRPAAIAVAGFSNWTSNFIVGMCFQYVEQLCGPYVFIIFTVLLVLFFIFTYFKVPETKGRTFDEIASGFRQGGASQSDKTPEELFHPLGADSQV

Consider `CC(C)c1ccc(NC(=O)c2ccc(C(=O)NC3CCN(Cc4ccsc4)C3)cc2)cc1` (stereo not given), for which the results for the inhibition in assay [1], in assay [2] and in assay [3] were 2.74%, 4.64% and 0.52%, respectively.

Regarding `COc1cc(Cc2cnc(N)nc2N)cc(OCCCS(=O)(=O)O)c1OC`, the figures for the inhibition in assay [1], in assay [2] and in assay [3] were 4.25%, 2.33% and 3.36%, respectively.

Take `COc1ccccc1C1CCN(C2CCC(NC(=O)/C=C/c3ccc4c(c3)OC(F)(F)O4)CC2)CC1` (stereo not given): the inhibition amounted to 4.33% in assay [1], 4.26% in assay [2] and 1.28% in assay [3].

With `CCCCCCCN(Cc1ccc(OC(C)(C)C(=O)OCC)cc1)C(=O)Cc1ccc(F)cc1F`, the values for the inhibition in assay [1], in assay [2] and in assay [3] were 2.17%, 1.8% and 2.23%, respectively.

Turning to `CCN(CC)CCCC(C)N/C(=N\c1ccccc1Br)Nc1ccc(C#N)cc1O` (stereo not given), the inhibition was 1.03% in assay [1], 0.06% in assay [2] and -1.67% in assay [3].

On to `CN(C)CCNCc1ccc(-c2ccc3c(Nc4ccc(Oc5ccccc5)cc4)ccnc3c2)o1`, for which the inhibition was -1.6% in assay [1], -1.01% in assay [2] and -0.02% in assay [3].

As for `CC(C)(CNCc1cccc(Oc2ccccc2)c1)c1nc(-c2ccnc(N)n2)c(-c2ccc(Cl)c(O)c2)[nH]1`, the inhibition was -0.85% in assay [1], -0.2% in assay [2] and -0.78% in assay [3].

For `COc1ccc(CCNCCCCCCNCCc2ccc(Cl)c3ccccc23)cc1OC`, the results for the inhibition in assay [1], in assay [2] and in assay [3] were 0.11%, 0.21% and 2.66%, respectively.

`CC(C)C[C@H](NC(=O)c1ccc(OCCN2CCOCC2)cc1)C(=O)N[C@H](/C=N/N(C)C(=O)c1ccccc1)CCc1ccccc1`: the figures for the inhibition in assay [1], in assay [2] and in assay [3] were 3.84%, 8.34% and 2.75%, respectively.

With `CCC1N=C(N)N=C(N)N1OCCCOc1c(Cl)cc(Cl)cc1Cl` (stereo not given), the inhibition in assay [1] was found to be 3.53%; in assay [2] it was 2.05%; in assay [3], 3.44%.

As for `COc1ccc(CNc2ccc3nc(N)nc(N)c3c2)cc1`, the figures for the inhibition in assay [1], in assay [2] and in assay [3] were -2.31%, 1.62% and -1.87%, respectively.

With `COc1ccc(C(C(=O)NC2CCN(C[C@H](O)c3ccnc4ccc(OC)cc34)CC2)N2CCN(c3ccc(F)cc3)CC2)cc1` (stereo not given in full), the inhibition stood at 1.52% in assay [1], 1.23% in assay [2] and 1.93% in assay [3].

For the compound `CC(C)COc1ccc(Cl)cc1Cc1nc(-c2nc3ccc(CN4CCCC4)cc3[nH]2)co1`, the inhibition came out at 2.58% in assay [1], 3.58% in assay [2] and 3.07% in assay [3].

As to `CCCN(Cc1nnc(-c2cccs2)o1)C(=O)CSc1nnnn1-c1cc(C)cc(C)c1`, the inhibition in assay [1] amounted to 4.84%; in assay [2] it was 5.88%; in assay [3] it was 2.71%.

For the compound `C[C@@H](Oc1cc(-n2cnc3ccc(NC(=O)NC(C)(C)C)cc32)sc1C(N)=O)c1ccccc1Cl`, the inhibition in assay [1] stood at 4.54%; in assay [2] it was 3.45%; in assay [3], 2.98%.

For the compound `COc1cc2ncnc(Nc3ccc(OCc4ccccc4)c(I)c3)c2cc1OC`, the values for the inhibition in assay [1], in assay [2] and in assay [3] were 1.41%, 0.71% and 1.33%, respectively.

In the case of `CC(C)(C)c1ccc(NC(=O)c2ccc(CN3CCCN(Cc4cccc(Cl)c4)CC3)cc2)cc1`, the inhibition was determined as 4.39% in assay [1], 2.95% in assay [2] and 1.91% in assay [3].

For `COc1ccc(C(F)(F)F)cc1N1CCN(CCCCNC(=O)c2ccc(NC(=O)c3ccc(Cl)cc3)cc2)CC1`, the inhibition in assay [1] is 0.14%; in assay [2], 1.22%; in assay [3], -0.38%.

As for `Cc1cccc2nc(-c3ccc(-c4cccc(NC(=O)NCc5cccc(F)c5)c4)cc3)[nH]c12`, the inhibition in assay [1] was -0.32%; in assay [2] it was 0.88%; in assay [3] it was -1.06%.

For the compound `Cc1cc(C(=O)Nc2nc(-c3ccccn3)nc3ccsc23)no1`, the inhibition in assay [1] amounted to 75.8%; in assay [2], 75.1%; in assay [3], 68.5%.

Take `CCCCC(NCC)c1ccc(OCCOc2ccc(C(CCCC)NCC)cc2)cc1` (stereo not given): the inhibition in assay [1] came to 81.2%; in assay [2], 41.5%; in assay [3], 106%.

Regarding `CN1CCN(c2ccnc3ccc(NC(=O)Nc4ccc(Cl)cc4)cc23)CC1`, the inhibition in assay [1] is -1.11%; in assay [2] it was -0.83%; in assay [3], -1.7%.

Turning to `CCNc1cc(C)nc(Nc2ccc(NC(=O)c3cccs3)cc2)n1`, the results for the inhibition in assay [1], in assay [2] and in assay [3] were 4.59%, 5.9% and 1.85%, respectively.

As for `Cc1c(CCc2cccc(F)c2F)[nH]c2ccccc2c1=O`, the results for the inhibition in assay [1], in assay [2] and in assay [3] were -0.2%, 5.03% and 0.83%, respectively.

As for `COc1ccc(C(=O)CCC(=O)N(Cc2ccc(-c3ccc(CNCc4cccnc4)cn3)cc2)C2CCN(Cc3ccccc3)CC2)cc1F`, the inhibition is 3.47% in assay [1], 1.26% in assay [2] and 3.53% in assay [3].

With `CCOc1ccccc1N1CCN(CCCNC(=O)/C(=C/C=C/c2cc3cc(Cl)c(Cl)cc3[nH]2)OC)CC1`, the inhibition in assay [1] was 1.44%; in assay [2] it was -0.07%; in assay [3], 1.24%.

On to `O=C(N[C@H]1CCN(Cc2ccc(OC3CCN(Cc4ccccc4)CC3)c(Cl)c2)C1)c1ccc(Cl)c(Cl)c1`, for which the inhibition in assay [1] was 0.44%; in assay [2], 2.06%; in assay [3], 1.75%.

Regarding `CCn1c(-c2nonc2N)nc2cnc(Oc3cccc(NC(=O)c4ccc(OCCN5CCCC5)cc4)c3)cc21`, the inhibition stood at 7.41% in assay [1], 9.98% in assay [2] and 7.84% in assay [3].

`O=C(/C=C/c1ccc(Cl)c(Cl)c1)NC1CCN(Cc2ccc(O)cc2)CC1`: the inhibition in assay [1] was 1.47%; in assay [2] it was 0.53%; in assay [3], -3.54%.

For `N#Cc1ccc(Sc2nnc(-c3ccccc3Cl)n2CC2CCCCC2)cc1[N+](=O)[O-]`, the results for the inhibition in assay [1], in assay [2] and in assay [3] were 2.9%, 3.12% and 0.82%, respectively.

With `Cc1cc(=NN=Cc2cccc(Cl)c2)c2ccccc2[nH]1`, the inhibition is 5.11% in assay [1], 6.14% in assay [2] and 3.65% in assay [3].

Regarding `CN1CCCc2ccc(NC(=O)Nc3ccc(Cl)c(Cl)c3)cc2C1`, the inhibition in assay [1] was -0.95%; in assay [2], -0.84%; in assay [3], -1.33%.

For `Cc1[nH]c2ccccc2c1C(=O)C(C)Sc1nnc(-c2ccccc2Br)[nH]1` (stereo not given), the results for the inhibition in assay [1], in assay [2] and in assay [3] were 0.54%, 2.81% and 0.86%, respectively.

Consider `COc1ccc2nccc([C@@H](O)CN3CCC(NCc4ccc5c(c4)OCCO5)CC3)c2c1`, for which the inhibition in assay [1] came out at 6.76%; in assay [2], 5.93%; in assay [3], 0.41%.

For the compound `CCCc1cc(C(=O)N[C@@H](Cc2ccccc2)[C@H](O)CNC2CCOCC2)c(F)c(N2CCCCS2(=O)=O)c1`, the inhibition in assay [1] was 4.76%; in assay [2], 5.47%; in assay [3], 6.25%.

As usually defined, the inhibition is the relative decrease from the control value, in per cent.
